In PubChem BioAssay (NCI):
This is part of a sample that, as a whole, favours compounds with a hit. Of some 83,000 tested, about 20% had one in any assay.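 Activity criterion: percent growth below 10, measured after cells in 96-well plates were exposed to a single compound concentration for 48 hours.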 Values without a mark were called inactive.

These molecules were tested on MDA-MB-468 breast (assay: NCI-60 one-dose screen, 48 h (100 = growth as untreated, 0 = no growth, -100 = all killed)). Details: 10 µM unless noted.

Point of comparison: O=C(/C(=C/c1ccc([N+](=O)[O-])cc1)c1ccccc1)c1ccccc1, growth 51.4%. Against it:
- Nc1nc(C(=O)N/N=C/c2ccc(N3CCOCC3)cc2)nn1-c1ccc(S(N)(=O)=O)cc1 — higher, 105%
- Cc1[nH]nc(C(N)=O)c1[N+](=O)[O-] — higher, 85.5%
- CC1(C)CC[C@]2(C(=O)O)CC[C@]3(C)C(=CC[C@@H]4[C@@]5(C)C/C(=C/O)C(=O)C(C)(C)[C@@H]5CC[C@]43C)[C@@H]2C1 — higher, 77.3%
- COc1cc(-c2nn(-c3cccc(NC(=O)CCNc4ccc(N5CCOCC5)cc4)c3)cc2-c2ccncc2)ccc1Cl — lower, 30.7%
